# Experimental data as given in ChEMBL document CHEMBL1961873, “Compounds: GSK PKIS; Assays: Nanosyn kinase panel” (2012).
# What was measured:
# [1] = biological target: Protein kinase C gamma type (Homo sapiens) (UniProt P05129); conditions: at 1 µM;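 further: each value is an averaged percent inhibition of the enzyme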
# [2] = biological target: T1, Protein kinase C iota type (Homo sapiens) (UniProt P41743); conditions: at 0.1 µM
# T1 sequence (whole entry): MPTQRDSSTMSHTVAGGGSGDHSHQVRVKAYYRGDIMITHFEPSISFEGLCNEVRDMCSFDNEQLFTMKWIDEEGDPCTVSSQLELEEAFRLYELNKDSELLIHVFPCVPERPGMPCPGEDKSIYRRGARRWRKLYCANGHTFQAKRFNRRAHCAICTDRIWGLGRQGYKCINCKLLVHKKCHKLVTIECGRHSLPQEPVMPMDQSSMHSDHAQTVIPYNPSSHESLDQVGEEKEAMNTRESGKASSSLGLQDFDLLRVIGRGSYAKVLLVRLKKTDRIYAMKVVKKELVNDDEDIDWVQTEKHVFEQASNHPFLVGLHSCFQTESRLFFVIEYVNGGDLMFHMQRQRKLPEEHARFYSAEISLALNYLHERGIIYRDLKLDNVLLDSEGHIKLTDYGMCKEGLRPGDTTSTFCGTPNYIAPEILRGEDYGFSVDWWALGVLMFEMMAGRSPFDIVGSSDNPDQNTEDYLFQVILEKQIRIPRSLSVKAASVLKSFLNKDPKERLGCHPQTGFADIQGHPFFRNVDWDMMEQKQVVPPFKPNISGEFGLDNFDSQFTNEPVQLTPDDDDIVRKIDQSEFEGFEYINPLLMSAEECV
# [3] = biological target: T1, Protein kinase C iota type (Homo sapiens); conditions: at 1 µM
# [4] = biological target: Protein kinase C theta type (Homo sapiens) (UniProt Q04759); conditions: at 0.1 µM
# [5] = biological target: Protein kinase C theta type (Homo sapiens) (UniProt Q04759); conditions: at 1 µM
# [6] = biological target: Protein kinase C beta type (Homo sapiens) (UniProt P05771); conditions: at 0.1 µM
# [7] = biological target: Protein kinase C beta type (Homo sapiens) (UniProt P05771); conditions: at 1 µM
# [8] = biological target: T2, Serine/threonine-protein kinase D1 (Homo sapiens) (UniProt Q15139); conditions: at 0.1 µM
# T2 sequence (whole entry): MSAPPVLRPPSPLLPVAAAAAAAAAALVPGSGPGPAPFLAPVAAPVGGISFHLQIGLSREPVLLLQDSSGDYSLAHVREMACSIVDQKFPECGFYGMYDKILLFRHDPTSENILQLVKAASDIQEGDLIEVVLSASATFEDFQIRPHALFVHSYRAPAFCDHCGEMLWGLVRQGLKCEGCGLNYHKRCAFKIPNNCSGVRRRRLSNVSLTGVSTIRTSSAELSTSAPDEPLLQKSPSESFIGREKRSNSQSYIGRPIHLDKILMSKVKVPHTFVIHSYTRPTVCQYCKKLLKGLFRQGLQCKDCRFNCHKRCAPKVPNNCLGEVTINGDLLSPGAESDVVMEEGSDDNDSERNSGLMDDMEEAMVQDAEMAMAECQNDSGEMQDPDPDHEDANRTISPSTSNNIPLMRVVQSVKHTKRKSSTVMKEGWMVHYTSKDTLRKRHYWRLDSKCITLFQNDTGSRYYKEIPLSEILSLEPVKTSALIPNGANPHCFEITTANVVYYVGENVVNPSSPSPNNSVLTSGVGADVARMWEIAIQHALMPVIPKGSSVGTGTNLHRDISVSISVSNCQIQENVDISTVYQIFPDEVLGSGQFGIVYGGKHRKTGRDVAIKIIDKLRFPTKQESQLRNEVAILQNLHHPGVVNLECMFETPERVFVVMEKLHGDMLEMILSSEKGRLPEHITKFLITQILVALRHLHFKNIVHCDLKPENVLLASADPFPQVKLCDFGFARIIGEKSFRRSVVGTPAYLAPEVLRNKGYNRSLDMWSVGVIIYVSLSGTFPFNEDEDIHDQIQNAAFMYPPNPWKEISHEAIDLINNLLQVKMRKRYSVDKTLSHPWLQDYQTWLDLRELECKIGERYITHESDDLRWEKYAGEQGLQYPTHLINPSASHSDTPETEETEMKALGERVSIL
# [9] = biological target: T2, Serine/threonine-protein kinase D1 (Homo sapiens); conditions: at 1 µM
# [10] = biological target: T3, Serine/threonine-protein kinase D2 (Homo sapiens) (UniProt Q9BZL6); conditions: at 0.1 µM;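 further: reported percent inhibition values are means, part of the GSK PKIS kinase panel screen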
# T3 sequence (whole entry): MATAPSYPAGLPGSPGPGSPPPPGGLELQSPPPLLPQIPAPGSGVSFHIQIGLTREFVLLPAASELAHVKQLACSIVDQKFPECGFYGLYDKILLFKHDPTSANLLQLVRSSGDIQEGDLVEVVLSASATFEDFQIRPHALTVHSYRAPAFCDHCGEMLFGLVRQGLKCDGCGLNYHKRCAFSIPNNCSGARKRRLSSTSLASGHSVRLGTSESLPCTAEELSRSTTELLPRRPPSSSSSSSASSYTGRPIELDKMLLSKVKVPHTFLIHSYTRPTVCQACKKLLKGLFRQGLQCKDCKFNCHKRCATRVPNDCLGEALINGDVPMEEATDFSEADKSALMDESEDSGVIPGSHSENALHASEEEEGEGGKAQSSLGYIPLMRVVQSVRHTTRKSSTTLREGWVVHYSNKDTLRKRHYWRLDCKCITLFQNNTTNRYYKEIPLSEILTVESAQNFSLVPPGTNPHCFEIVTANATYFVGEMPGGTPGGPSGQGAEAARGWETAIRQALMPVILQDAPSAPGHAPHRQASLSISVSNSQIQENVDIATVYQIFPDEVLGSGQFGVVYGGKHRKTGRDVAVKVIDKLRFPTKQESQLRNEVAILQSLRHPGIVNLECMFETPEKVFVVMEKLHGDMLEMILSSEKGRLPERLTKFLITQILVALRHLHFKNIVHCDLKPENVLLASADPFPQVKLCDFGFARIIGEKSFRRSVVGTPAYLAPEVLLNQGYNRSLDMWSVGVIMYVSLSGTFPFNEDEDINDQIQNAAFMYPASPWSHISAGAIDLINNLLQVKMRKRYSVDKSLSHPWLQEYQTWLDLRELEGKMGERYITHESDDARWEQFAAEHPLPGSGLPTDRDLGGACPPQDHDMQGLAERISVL
# Protein kinase C beta type (Homo sapiens), sequence (P05771 2-671 limits assumed): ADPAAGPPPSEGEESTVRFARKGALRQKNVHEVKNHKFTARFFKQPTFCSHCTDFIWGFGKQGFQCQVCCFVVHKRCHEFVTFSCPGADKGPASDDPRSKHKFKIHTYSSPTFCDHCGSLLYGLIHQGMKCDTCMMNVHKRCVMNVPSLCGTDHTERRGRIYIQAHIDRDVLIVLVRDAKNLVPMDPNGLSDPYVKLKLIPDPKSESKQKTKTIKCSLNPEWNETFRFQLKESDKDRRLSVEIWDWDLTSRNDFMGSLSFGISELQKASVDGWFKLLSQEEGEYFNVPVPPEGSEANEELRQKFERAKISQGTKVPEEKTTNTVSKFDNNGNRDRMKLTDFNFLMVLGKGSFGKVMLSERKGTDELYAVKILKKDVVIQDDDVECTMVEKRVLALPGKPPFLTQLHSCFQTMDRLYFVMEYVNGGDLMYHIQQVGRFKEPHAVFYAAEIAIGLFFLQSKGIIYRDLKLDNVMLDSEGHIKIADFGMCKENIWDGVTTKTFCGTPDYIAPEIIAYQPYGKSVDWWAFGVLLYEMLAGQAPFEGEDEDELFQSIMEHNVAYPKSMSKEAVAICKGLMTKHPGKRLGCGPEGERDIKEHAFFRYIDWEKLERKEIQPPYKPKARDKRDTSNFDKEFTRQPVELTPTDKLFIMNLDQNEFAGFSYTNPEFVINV
# Protein kinase C theta type (Homo sapiens), sequence (Q04759 whole entry, looked up): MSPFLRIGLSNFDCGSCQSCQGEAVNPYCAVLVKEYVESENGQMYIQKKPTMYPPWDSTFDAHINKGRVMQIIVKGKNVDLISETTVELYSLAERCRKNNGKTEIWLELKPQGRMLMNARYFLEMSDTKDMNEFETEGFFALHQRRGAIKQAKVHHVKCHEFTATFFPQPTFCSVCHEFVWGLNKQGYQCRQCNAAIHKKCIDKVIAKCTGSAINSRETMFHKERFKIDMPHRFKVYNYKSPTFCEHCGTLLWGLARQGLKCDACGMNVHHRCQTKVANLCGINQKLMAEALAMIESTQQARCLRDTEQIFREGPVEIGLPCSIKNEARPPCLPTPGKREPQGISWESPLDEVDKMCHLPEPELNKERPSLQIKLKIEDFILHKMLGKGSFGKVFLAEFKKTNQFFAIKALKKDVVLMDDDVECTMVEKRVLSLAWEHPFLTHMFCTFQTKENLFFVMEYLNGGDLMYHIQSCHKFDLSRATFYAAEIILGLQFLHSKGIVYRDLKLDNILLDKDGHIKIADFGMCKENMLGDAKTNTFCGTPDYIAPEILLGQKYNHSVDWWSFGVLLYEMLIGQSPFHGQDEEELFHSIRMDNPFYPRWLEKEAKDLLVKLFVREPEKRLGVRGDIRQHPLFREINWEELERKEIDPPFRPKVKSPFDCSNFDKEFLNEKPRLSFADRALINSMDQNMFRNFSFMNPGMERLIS
SMILES,inhibition [1],inhibition [2],inhibition [3],inhibition [4],inhibition [5],inhibition [6],inhibition [7],inhibition [8],inhibition [9],inhibition [10]
NC(=O)c1cccc(Nc2nccc(Nc3cccc4[nH]ncc34)n2)c1,9.98%,-0.89%,-1.43%,0.02%,6.28%,-1.01%,7.52%,-1.68%,6.22%,-1.94%
CC(C)=Cc1cccc2c1/C(=N/Nc1ccc(S(N)(=O)=O)cc1)C(=O)N2,1.25%,0.62%,0.09%,1.24%,6.89%,0.32%,1.68%,2.84%,13.5%,-0.05%
CC1=C(C(=O)Nc2ccc3[nH]ncc3c2)C(c2ccc3ccccc3c2)CC(=O)N1 (stereo not given),2.79%,1.06%,0.77%,1.49%,3%,0.83%,1.67%,2.78%,9.17%,2.02%
Fc1cccc(COc2ccc(Nc3ncnc4sc(-c5cccs5)cc34)cc2Cl)c1,2.13%,0.71%,1.19%,0.32%,0.01%,-0.19%,0.44%,0.09%,0.23%,-1.32%
Cc1nn(C)c2cc(N(C)c3ccnc(Nc4cccc(S(N)(=O)=O)c4)n3)ccc12,10.3%,2.3%,3.87%,1.21%,2.49%,2.72%,6.99%,2.29%,4.44%,3.66%
NS(=O)(=O)c1ccc(N/N=C2\C(=O)Nc3ccc(C(=O)NCCc4c[nH]cn4)cc32)cc1,5.55%,2.26%,2.34%,2.03%,3.63%,1.05%,2.48%,6.28%,34.4%,5.45%
COc1cc2ncn(-c3cc(OCc4ccccc4Cl)c(C(N)=O)s3)c2cc1OC,2.36%,1.15%,0.82%,-0.26%,0.66%,0.93%,0.76%,0.01%,0.57%,-0.54%
COc1cc(C=NNc2ncnc3c2cnn3-c2ccccc2)ccc1O,12.4%,1.32%,5.26%,0.44%,0.62%,1.72%,5.98%,1.65%,3.18%,1.16%
NCc1ccc(-c2nc(-c3ccc(Cl)c(O)c3)c(-c3ccncc3)[nH]2)cc1,0.42%,-0.2%,-0.02%,-0.02%,-0.18%,0.76%,10.8%,0.78%,2.64%,1.57%
COc1cc2ncn(-c3cc(OCc4ccccc4C(F)(F)F)c(C(N)=O)s3)c2cc1OC,0.51%,3.36%,3.32%,2.16%,3.1%,1.23%,2%,0.73%,0.99%,1.16%
COc1cccc(-n2ncc3c(N/N=C/c4cccc(F)c4)ncnc32)c1,1.92%,1.95%,1.9%,0.55%,2.23%,1.7%,3.14%,-1.15%,0.28%,-1.06%
COc1cc2ncn(-c3cc(O[C@@H](C)c4ccccc4Cl)c(C(N)=O)s3)c2cc1OC,1.93%,3.86%,4.88%,2.16%,3.24%,1.99%,5.36%,5.25%,6.69%,4.18%
Nc1ncnc2occ(-c3ccc(NC(=O)Nc4cc(C(F)(F)F)cc(C(F)(F)F)c4)cc3)c12,-0.32%,0.16%,2.82%,0.72%,-1.36%,0.68%,0.44%,1.17%,1.94%,1.61%
COc1ccc(-c2coc3ncnc(N)c23)cc1,3.98%,1.44%,3.36%,1.7%,1.28%,1.62%,2.4%,4.27%,6.99%,4.87%
CS(=O)(=O)CCNCc1ccc(-c2ccc3ncnc(Nc4ccc(OCc5cccc(F)c5)c(C(F)(F)F)c4)c3c2)o1,4.01%,2.77%,0.63%,2.4%,2.71%,1.67%,2.44%,4.99%,3.72%,4.63%
[O-][S+]1CCN(Cc2ccc(-c3ccc4ncnc(Nc5ccc(OCc6ccccc6)c(F)c5)c4c3)o2)CC1,-0.2%,1.01%,1.01%,0.77%,-0.73%,0.35%,0.5%,2.32%,4.27%,3.5%
O=C1NC(=O)C(N2CCc3ccccc32)=C1c1ccc(Cl)cc1,2.33%,1.4%,3.19%,2.06%,1.93%,1.71%,1.65%,3.74%,5.59%,4.57%
